NPC1 promoter act: activates the NPC1 promoter; AID 485313; Potency, µM (titrated, usually from 9.22 µM), for the others: at the top dose activation, most hits filed as activators; 320,000 compounds, 2.4% hits; Huh7 NPC1 promoter luciferase reporter, 24 h; also: % of control where 0% means no effect; nearly all actives have a fitted effect of over 60% in size
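Compounds in DMSO were transferred onto Huh7 NPC1-luciferase reporter cells pre-incubated 2 h; after 24 h at 37 °C, Amplite reagent was dispensed and luminescence recorded 10 min later.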
SMN2 splice enh: enhancers of SMN2 splice variant expression; HEK293 SMN2-luciferase splicing reporter, luminescence, 30-36 h; Potency, µM (highest dose often 46.1 µM), for inactives: at the top dose activity change, positive = activation, hits mostly activators; 210,000 compounds, 2.8% hits; AID 1458; also: % of control where 0% means no effect; nearly all actives have a fitted effect of over 55% in size
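HEK293 cells carry an SMN2 […]–luciferase reporter in which exon 7 inclusion puts luciferase in frame. Cells were plated 10-12 h before compound addition, then incubated 30-36 h at 37C. ONE-Glo luminescence was read; sodium butyrate at 4.5 mM final served as control.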
FLuc modulator: counter-screen for miR-21 project: firefly luciferase inhibitors or activators | purified FLuc, Km substrates, luminescence inhibition | Potency, µM (top dose mostly 57.5 µM), for inactives: at the highest dose activity change, negative = inhibition, most hits filed as inhibitors | 360,000 compounds, 6.9% hits;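 also: plate controls were vehicle for no effect and reference inhibitor for full effect; nearly all actives have a fitted effect of over 55% in size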
Target sequence (P08659 whole entry, looked up): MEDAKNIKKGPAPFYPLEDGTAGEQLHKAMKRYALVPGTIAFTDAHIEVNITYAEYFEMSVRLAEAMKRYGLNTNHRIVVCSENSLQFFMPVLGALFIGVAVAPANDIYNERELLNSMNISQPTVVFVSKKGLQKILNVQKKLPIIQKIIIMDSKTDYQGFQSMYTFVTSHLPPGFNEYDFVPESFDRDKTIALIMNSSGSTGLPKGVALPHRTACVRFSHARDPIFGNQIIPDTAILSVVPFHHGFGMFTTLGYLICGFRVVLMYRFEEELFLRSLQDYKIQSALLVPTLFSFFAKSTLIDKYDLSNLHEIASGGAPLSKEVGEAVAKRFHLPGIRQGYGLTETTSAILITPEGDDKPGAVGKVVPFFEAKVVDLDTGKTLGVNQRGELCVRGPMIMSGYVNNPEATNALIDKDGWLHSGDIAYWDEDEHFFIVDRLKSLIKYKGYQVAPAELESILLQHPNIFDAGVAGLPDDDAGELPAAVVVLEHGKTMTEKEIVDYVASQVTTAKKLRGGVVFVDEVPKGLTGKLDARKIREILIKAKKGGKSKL
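Purified P. pyralis luciferase (10nM final) with 10uM D-luciferin and 10uM ATP (Km levels) in 50mM Tris acetate pH 7.5, 10mM Mg acetate, 0.01% Tween-20, 0.05% BSA; qHTS 6-point titration, ~60 µM downward; luminescence read.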
KinaseGlo FLuc: counter-screen: inhibitors of Kinase-Glo firefly luciferase. Q27757. Kinase-Glo luciferase, ATP luminescence, 8 min. 200,000 compounds, 0.28% hits. Potency, µM (titrated, usually from 38.3 µM), for the others: at the top dose activity change, negative = inhibition, usual class: inhibitors; also: % is scaled to controls: 0 for no effect and ±100 for the full control effect; nearly all actives have a fitted effect of over 60% in size
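Light output from Kinase-Glo luciferase with luciferin and 10 uM ATP in 50 mM imidazole pH 7.2, KCl, MgCl2, Tween 20, BSA; compound pin-delivered, 8-min ambient incubation, then luminescence read.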
Rab9 promoter act: activates the Rab9 promoter; Huh7 Rab9 promoter-luciferase reporter, luminescence, 24 h; Potency, µM (titrated, usually from 9.22 µM), for the others: at the top dose activation, negative = inhibition, hits mostly activators; 320,000 compounds, 2.8% hits; AID 485297; also: % of control where 0% means no effect; nearly all actives have a fitted effect of over 60% in size
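Luminescence read-out: Huh7 cells stably expressing Rab9-luciferase, treated 24 h with compound at 37 °C, then lysed with luciferase reagent for 10 min at ambient before reading.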
ELG1 genotox: inducers of genotoxicity in HEK293T ELG1-luciferase cells. HEK293T ELG1-luciferase reporter, luminescence, 16 h. Potency, µM (titrated, usually from 46 µM), for the others: at the top dose activity change, positive = activation, usual class: activators. 330,000 compounds, 1.3% hits; also: % of control where 0% means no effect; nearly all actives have a fitted effect of over 60% in size
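Screening used a luciferase reporter fused to human ELG1 in HEK293T cells. Luminescence was read on a CCD plate imager after 16 hr exposure and 30 min ONE-Glo incubation.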
* marks the source's active call; other numbers are inactive results; ? = inconclusive; · = not tested or not shown; [ ] = another dose, or the depositor's remark. Sampled rows, rich in hits. Any-hit rate of the full collection: about 7.5%. Calls follow the shape of the dose curve; as a rule, active = well fitted curve in the direction sought with a large enough effect; inconclusive = small, poorly fitted or top-dose-only effect, or another doubt; inactive = no such curve, though single readings can be large; an effect the other way counts as inactive or inconclusive. Potency is read from the fitted curve at half-maximal effect.

SMILES | NPC1 promoter act | SMN2 splice enh | FLuc modulator | KinaseGlo FLuc | Rab9 promoter act | ELG1 genotox
CC(=O)OCC1OC(n2cnc3c(Cl)nc(Cl)nc32)C(OC(C)=O)C1OC(C)=O (stereo not drawn) | · | -18% | · | -3% | · | ·
Cc1c(NC(=O)c2ccc3c(c2)C(=O)N(CC2CCCO2)C3=O)cccc1C(=O)O (stereo not drawn) | -3% | 15% | 15µM* | 1% | 1% | 2%
O=C1N/C(=N\N=C\c2ccccn2)SC1Cc1cccc(SC(F)F)c1 (stereo not drawn) | -1% | -81% | 15µM* | -2% | -10% | 10%
CCOC(=O)[C@@]12C[C@@H]1/C(=N/O)c1ccccc1O2 | · | · | · | 2% | · | ·
COc1ccc(-c2nc3ccccc3n2Cc2ccccc2)cc1 | -1% | -30% | ? | 7% | 5% | 2%
Cc1cccc(NS(=O)(=O)c2ccc(Cl)c(C(=O)O)c2)c1 | · | · | · | 1% | · | ·
O=C(NCC(c1ccc(Cl)cc1)N1CCCCC1)c1ccccc1 (stereo not drawn) | · | · | -11% | · | · | ·
COc1ccc(C(=O)N/N=C/c2c[nH]c3ccccc23)cc1 | ? | · | 13µM* | · | 26% | 3%
CC1=NN(C(N)=S)C(=O)C1N=Nc1cccc(Cl)c1C (stereo not drawn) | ? | · | 11µM* | · | 3.5µM* | 7%
O=C(Nc1ccc2sccc2c1)c1ccc(Cl)s1 | 1.4µM* | 7.1µM* | 0.67µM* | -5% | 1µM* | 1.5µM*
CC(=O)Oc1ccc(/C=C2\N=C(C3CCCCC3)OC2=O)cc1 | 0% | 4% | 17µM* | 2% | -4% | 0%
Cc1cccnc1NC(=S)NC(=O)c1cccs1 | ? | 3.2µM* | 13µM* | -17% | 3.5µM* | ?
COc1ccc(NC(=S)Nc2ccccc2)cc1 | -1% | -2%[9.22 µM] | -19% | -5%[7.66 µM] | 14% | 3%
CCc1ccc(NC(=O)c2noc3c2CCCCC3)cc1 | 0.71µM* | 10µM* | 2.1µM* | 8% | 0.63µM* | ?
COc1cc(/C=C/C(=O)OCN2C(=O)c3ccccc3C2=O)ccc1OC(F)F | -1% | · | 2% | · | -3% | 6%
COc1ccccc1NC(=O)CSc1ncc2c(n1)-c1ccccc1N(Cc1ccccc1C)S2(=O)=O | · | · | -1% | · | · | ·
Oc1cccc2ccc(/C=C/c3cccs3)nc12 | ? | 25% | 2.1µM* | -17% | 2.8µM* | 2.2µM*
CCOC(=O)c1ccc(N2C(=O)c3n[nH]c(C)c3C2c2ccco2)cc1 (stereo not drawn) | ? | -34% | -1% | -7% | -4% | -2%
COc1ccc(Nc2nc(-c3ccc(OC)cc3)c(CCC(=O)O)s2)cc1 | -5% | · | ? | · | -8% | 3%
CC(/C=N/NC(=O)CSc1ccccn1)=C\c1ccc(C(C)C)cc1 | ? | ? | ? | 2% | 22% | ?
NC(=O)c1c(NC(=O)c2cccnc2)sc2c1CCCCC2 | 2.2µM* | · | 1.7µM* | · | 2.5µM* | ?
NC(=O)c1c(NC(=O)c2cccnc2)sc2c1CCCC2 | ? | -1% | ? | 0% | ? | ?
COc1cccc(CC(=O)N2CCC(n3nccc3NC(=O)C3CC3)CC2)c1 | 9% | · | -2% | · | 4% | 14%
CCOC(=O)N/N=C1\CCc2ccccc21 | 26% | 16µM* | ? | -14% | 29% | ?
O=C(c1ccco1)N1C(=O)c2cccc3cccc1c23 | -4% | 10µM* | -1% | 1% | -1% | 0%
SMILES | NPC1 promoter act | SMN2 splice enh | FLuc modulator | KinaseGlo FLuc | Rab9 promoter act | ELG1 genotox
CC(=O)c1cc2c(cc1N/C(=N/S(=O)(=O)c1ccc(C)cc1)c1ccc(F)cc1)OCO2 | · | · | -8% | · | · | ·
O=C(Cn1nnc(-c2ccccc2)n1)N1CCCCC1 | 27% | · | 0% | · | ? | ?
Cc1cc(OCC(=O)NNC(=O)c2ccncc2)ccc1C(C)C | -2% | · | 8.5µM* | · | -4% | 2%
COC(=O)c1ccc(N=Nc2ccccc2)cc1 | 14% | 20% | 5.4µM* | -5% | ? | 2%
O=C(Nc1ccc2ncccc2c1)Nc1ccc2ncccc2c1 | ? | 1%[9.22 µM] | 6.7µM* | 0%[7.66 µM] | 27% | 0%
Cc1cccc(Cn2cc3c(=O)n(CC(=O)Nc4cccc(C)c4C)nc-3c3cc(F)ccc32)c1 | · | · | -7% | · | · | ·
COc1ccccc1C(=O)Nc1ccc2c(C)cc(=O)oc2c1 | 2µM* | · | ? | · | 1.6µM* | ?
O=[N+]([O-])c1ccccc1OCc1nc(-c2cccs2)no1 | 2.5µM* | 13µM* | 6.7µM* | -1% | 2.5µM* | ?
CCCCCCn1cnc2c(oc3nc4c(cc32)CCCC4)c1=O | ? | 11µM* | ? | 0% | 3.2µM* | 14%
O=C1C(Cl)=C(N2CCCCC2)C(=O)N1Cc1ccccc1 | -6% | -25% | -2% | -7% | -3% | -1%
COc1cc(OC)c2c(c1)OC1Cc3cc(OC)c(OC)cc3C2O1 (stereo not drawn) | · | -4%[9.22 µM] | · | -6%[7.66 µM] | · | ·
CCOc1ccccc1C(=O)Nc1ccc(S(=O)(=O)N2CCOCC2)cc1 | -1% | 2% | 6% | -1% | 2% | 2%
CCc1cc2c(=O)n(-c3ccc(C)cc3)cnc2s1 | 4µM* | 3.2µM* | 11µM* | -7% | 2.5µM* | ?
CCOC(=O)c1cccc(NC(=O)c2cc3ccccn3n2)c1 | · | · | 3µM* | · | · | ·
C/C(=N\NC(=O)c1ccn(C)n1)c1ccco1 | ? | · | 17µM* | · | 2.5µM* | 16µM*
Cc1ccc(O)c(NC(=O)/C=C/C(=O)O)c1 | -4% | -18% | 3% | 1% | -3% | 1%
Fc1ccccc1Nc1nc2c(s1)CCc1ccccc1-2 | ? | ? | 1.9µM* | -20% | 3.2µM* | 8.2µM*
c1cn2c(NC3CCCC3)c(-c3ccc(N4CCOCC4)cc3)nc2cn1 | ? | 13% | 2.1µM* | -4% | ? | ?
COc1ccc2c(c1)CC/C(=C\C=C\c1ccccc1)C2=O | 18% | ? | 2.7µM* | 1% | 8% | 9%
Cc1ccc(-c2cc(C(=O)NC3=NCCS3)c3cc(Br)ccc3n2)o1 | 4% | 5% | 6µM* | 0% | 10% | -6%
Cc1ccccc1CNC(=O)Cc1ccc(NC(=O)N2CCCCc3ccccc32)cc1 | · | · | -29% | · | · | ·

Screening results (PubChem BioAssay)
